The record followed here is PubChem BioAssay AID1259418 (Broad Institute, 2018).

Hit rate of the full screen: of about 3,400 compounds, about 840 (25%) were called active. Inconclusive results (about 11%) are left out.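 The calls were made as follows: active = fitted half-maximal concentration of signal decrease at or below twice the sample's top tested concentration; inconclusive = flat curve between -70 and -30 percent, or poor fit; inactive = flat within 30 percent, signal rise, or potency above limit.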 These entries were drawn from the full list. Results with a measured potency or affinity are listed apart.

The experiment is described as follows: T. gondii growth inhibition with IFN-gamma, dose response, cell-based, ME49Luc, HeLa, luciferase, 72 h (AID 1259418). The following applies: T. gondii ME49Luc in IFN-y HeLa, stronger effect = lower value, -100% = high-dose IFN-γ control wells; at 19.5 µM unless noted.
For `CC1CCN(c2nc(-c3ccc(Cl)cc3)nc3ccccc23)CC1`, the max activity was 5% [at 10 µM] (inactive).
In the case of `COc1ccc(-c2nc(N3CCC(c4ccccc4)C3)c3ccccc3n2)cc1` (stereo not given), the max activity is -14.1% [at 2.6 µM] (inactive).
The figure for `Clc1ccc(-c2nc(N3CCN(C4CCCCC4)CC3)c3ccccc3n2)cc1` is 19% [at 0.16 µM] (inactive).
The figure for `Clc1ccc(-c2nc(N3CCC(Cc4ccccc4)CC3)c3ccccc3n2)cc1` is 11.8% (inactive); for `O=C(c1ccc(F)cc1)N1c2ccccc2Sc2ccc(C(F)(F)F)cc21` it is -23.5% [at 0.08 µM] (inactive); for `Cc1ccc(-c2cc(C(=O)Nc3ccc4c(c3)CCC(=O)N4)c3ccccc3n2)cc1C` it is 6.1% [at 1.35 µM] (inactive).
The figure for `CCc1onc(C)c1C1CCCN1Cc1cn(CC(=O)OC)c2ccc(OC)cc12` (stereo not given) is 13.3% [at 5 µM] (inactive).
In the case of `COc1ccc(-c2nc3c(s2)CN(C(=O)Nc2ccc(C)cc2Cl)CC3)cc1`, the max activity was 78.4% (inactive).
On to `O=C(Nc1ccc(F)cc1)N1CC(=O)N2[C@@H](CO)[C@@H](c3ccc(C4=CCCC4)cc3)[C@@H]2C1`, for which the max activity is 25.4% [at 10 µM] (inactive).
Turning to `O=C(c1cnccn1)N1CC(=O)N2[C@H](CO)[C@H](c3ccc(-c4cccc(F)c4)cc3)[C@@H]2C1`, the max activity is 25.7% (inactive).
For the compound `O=C(c1cnccn1)N1CC(=O)N2[C@H](C1)[C@@H](c1ccc(-c3cccc(F)c3)cc1)[C@@H]2CO`, the max activity was 6.32% (inactive).
As to `CCOc1ccccc1-c1noc(-c2nnn(Cc3nc(-c4ccc(OC)cc4)oc3C)c2C)n1`, the max activity is 9.41% [at 1.35 µM] (inactive).
The figure for `COC(=O)c1ccccc1NC(=O)Nc1ccc(-c2nc(-c3ccc(C)cc3C)co2)cc1` is 13.8% [at 0.16 µM] (inactive); for `CSCc1noc(CN2CCCC3(C2)CN(C)C(=O)O3)n1` (stereo not given) it is 41.2% (inactive); for `COc1cc(OC)cc(-c2noc(-c3nnn(Cc4nc(-c5ccccc5OC)oc4C)c3C)n2)c1` it is 6.32% [at 0.68 µM] (inactive).
To `CCOc1ccc(-c2nc(CN3CCN(C(=O)Nc4ccc(C)c(C)c4)CC3)c(C)o2)cc1` belongs 14.4% [at 0.35 µM] (inactive).
The figure for `Cc1ccc(-c2nc(CN3CCN(C(=O)Nc4cc(C)cc(C)c4)CC3)c(C)o2)cc1` is 9.49% [at 2.6 µM] (inactive).
For the compound `CCOc1ccc(-c2nc(CN3CCN(C(=O)Nc4ccc(C)c(F)c4)CC3)c(C)o2)cc1`, the max activity was 15% (inactive).
To `Cc1ccc(-c2nc(CN3CCN(C(=O)Nc4cc(Cl)ccc4C)CC3)c(C)o2)cc1` belongs 11.2% [at 10 µM] (inactive); to `CCOC(=O)CSC1=Nc2ccccc2C2=NC(CCC(=O)NCc3ccccc3OC)C(=O)N12` (stereo not given), 28.4% [at 1.35 µM] (inactive); to `CC(C)N1CCC2(CC1)CC(COCC1CC1)N(c1ncccn1)C2` (stereo not given), 22.4% (inactive).
`O=C(CCC1CCCC1)N1CCC2(CC1)Nc1cc(F)ccc1-n1cccc12`: the max activity was 4.37% (inactive).
In the case of `CC(C)[C@H](CO)Nc1nc(Nc2ccc(C(=O)O)c(Cl)c2)c2ncn(C(C)C)c2n1`, the max activity is 10.1% [at 10 µM] (inactive).
`Cc1nc(-c2ccc(F)cc2)sc1-c1ccc(SCc2ccc(Br)cc2)nn1`: the max activity was 10.9% [at 1.35 µM] (inactive).
Regarding `COCC(=O)N1CCC2(CC1)Nc1ccc(C)c(C)c1-n1cccc12`, the max activity was 4.86% [at 10 µM] (inactive).
Regarding `CCc1nc(OCC(=O)Nc2ccc(Cl)c(C(F)(F)F)c2)c2ccccc2n1`, the max activity was 33.2% [at 2.6 µM] (inactive).
To `CN(C)CCN1CCOCC2(CCCN(C(=O)c3ccc4cc[nH]c4c3)C2)C1` (stereo not given) belongs 32.3% (inactive); to `Cc1cc(N2CCOCC2)nc2ccc(NC(=O)c3cc4ccccc4[nH]3)cc12`, 9.53% [at 0.16 µM] (inactive); to `COc1ccc(NC(=O)N2CCN(Cc3nc(-c4ccccc4C)oc3C)CC2)cc1`, 6.09% [at 0.16 µM] (inactive).
Take `O=C(NC1CCC12CCN(Cc1ccoc1)CC2)c1cnccn1` (stereo not given): the max activity is 54.2% (inactive).
The figure for `Cc1cc(C)c2c(=O)n(Cc3nc(-c4ccc(Cl)cc4)oc3C)c(=O)n(-c3ccccc3)c2n1` is -16.5% (inactive).
The figure for `Cc1cc(C)c2c(=O)n(Cc3nc(-c4ccccc4)oc3C)c(=O)n(-c3ccccc3)c2n1` is 11.1% [at 0.35 µM] (inactive).
Consider `O=C(NC1CCCC1)[C@H]1[C@H](CO)[C@H]2Cn3c(ccc(C4=CCCCC4)c3=O)[C@@H]1N2CC1CC1`, for which the max activity is 28.5% [at 10 µM] (inactive).
To `COc1ccccc1-c1nc(CSc2nc3c(c(=O)[nH]2)CN(Cc2ccccc2)CC3)c(C)o1` belongs 31.5% (inactive); to `COCC1CN(C(=O)Cc2ccsc2)Cc2nccn2C1` (stereo not given), 35.1% (inactive).
Turning to `Cc1ccc(Nc2ncnc3c2cnn3-c2ccc(C)cc2C)cc1`, the max activity was 16.5% [at 1.35 µM] (inactive).
The figure for `COCCCNc1ncnc2c1cnn2-c1ccc(C)cc1C` is 11.9% [at 0.16 µM] (inactive); for `CCCCc1ccc(Nc2ncnc3c2cnn3-c2cccc(C)c2)cc1` it is 13.1% [at 5 µM] (inactive).
To `Cc1ccc(-n2ncc3c(NC(C)(C)C)ncnc32)c(C)c1` belongs 53.9% (inactive); to `CCOc1ccc(-c2nc3c(s2)CN(C(=O)Nc2ccccc2CC)CC3)cc1`, 124% (inactive); to `Cc1oc(-c2cccc(Cl)c2)nc1CN1CCc2c(sc3c2CCCC3)C1c1ccccc1` (stereo not given), 20.4% (inactive).
As to `COc1ccc(N2CC(NC(=O)C(=O)c3c(C)[nH]c4ccccc34)CC2=O)cc1` (stereo not given), the max activity was 15.6% [at 2.6 µM] (inactive).
On to `COc1ccc(CC(=O)N2CCC[C@@H]2C(=O)NCCc2csc(-c3ccccc3)n2)cc1Cl`, for which the max activity was 18.7% [at 5 µM] (inactive).
The figure for `Cc1nc(-c2ccc(F)cc2)sc1-c1ccc(SCc2cccc(F)c2)nn1` is 25.1% (inactive); for `CC(C)c1ccc(S(=O)(=O)N2CCC3(CC2)NCCN=C3NCc2ccccc2)cc1` it is -31.9% (inactive).
On to `CC(C)c1ccc(S(=O)(=O)N2CCC3(CC2)NCCN=C3NCc2cccc(F)c2)cc1`, for which the max activity was -18.4% (inactive).
The figure for `COc1ccc(C2=NC3(CCN(CC(=O)Nc4ccccc4F)CC3)NC2=O)cc1` is -25.6% [at 0.35 µM] (inactive); for `Cn1nnc2c(NCCc3c[nH]c4ccccc34)ncnc21` it is 6.96% [at 0.35 µM] (inactive); for `CCc1c(C)sc2c1CCN(Cc1nc(-c3ccc(OC)cc3)oc1C)C2c1ccccc1` (stereo not given) it is 15.1% [at 5 µM] (inactive).
As for `N#Cc1cccc(-c2ccc(C3[C@@H]4CN(C(=O)Nc5ccc(C(F)(F)F)cc5)C[C@H]3N4)cc2)c1` (stereo not given in full), the max activity was 16.9% [at 10 µM] (inactive).
Regarding `Clc1cccc(CSc2nc(NC3CCCCC3)c3ccccc3n2)c1`, the max activity was 11% [at 10 µM] (inactive).
As to `CCc1onc(C)c1C1CCCN1Cc1cn(C)c2ccc(OC)cc12` (stereo not given), the max activity is 9.05% [at 0.68 µM] (inactive).
The figure for `COc1ccc(-c2nc(NCc3ccc(Cl)cc3)c3ccccc3n2)cc1` is -9.43% [at 0.35 µM] (inactive); for `COc1ccc(-c2nc(NCc3ccc4c(c3)OCO4)c3ccccc3n2)cc1` it is -12% [at 1.35 µM] (inactive).
As to `Fc1ccc(CNc2nc(-c3ccc(Cl)cc3)nc3ccccc23)cc1`, the max activity was 7.26% (inactive).
To `CCc1ccc(CNc2nc(-c3ccc(Cl)cc3)nc3ccccc23)cc1` belongs 24.5% (inactive).
For `COc1ccc(-c2nc(NCCc3ccc(Cl)cc3)c3ccccc3n2)cc1`, the max activity was 25.9% [at 0.16 µM] (inactive).
To `COc1ccc(-c2nc(NCCc3ccc(C)cc3)c3ccccc3n2)cc1` belongs 14.1% [at 0.16 µM] (inactive); to `CCC(C(=O)N1CSC[C@@H]1C(=O)NCCc1csc(-c2ccccc2)n1)c1ccccc1` (stereo not given in full), 16.6% [at 5 µM] (inactive); to `COc1cccc(-c2nc3c(s2)CN(C(=O)Nc2ccccc2C)CC3)c1`, 59.1% (inactive).
Regarding `CCCCOCCOCCOCc1cc2c(cc1CCC)OCO2`, the max activity is 17.6% (inactive).
The figure for `COc1ccc(-c2nc(Nc3cccc(C)c3)c3ccccc3n2)cc1` is -18.2% [at 0.16 µM] (inactive); for `CCc1nc(OCC(=O)NCc2ccc(OC)cc2)c2ccccc2n1` it is 25.3% (inactive); for `C/C=C/c1ccc([C@H]2[C@H](CO)N3C(=O)CN(C(=O)NC4CCCCC4)C[C@@H]23)cc1` it is 19.7% (inactive).
Turning to `O=C(Cc1cccnc1)N1CC(=O)N2[C@H](CO)[C@H](c3ccc(/C=C/c4ccccc4)cc3)[C@@H]2C1`, the max activity was 20.1% [at 10 µM] (inactive).
To `CC(C)C#Cc1ccc([C@@H]2[C@@H](CO)N3C(=O)CN(C(=O)NC4CCCC4)C[C@H]23)cc1` belongs 19% [at 10 µM] (inactive); to `O=C(Cc1cccnc1)N1CC(=O)N2[C@H](CO)[C@@H](c3ccc(/C=C/c4ccccc4)cc3)[C@H]2C1`, 9.82% [at 10 µM] (inactive).
To `CCc1ccc2c(c1)cc(S(=O)(=O)c1ccccc1)c(=O)n2CC(=O)NCCC1=CCCCC1` belongs -4.67% [at 2.6 µM] (inactive).
The figure for `Cc1nc(OCC(=O)NCc2ccc(F)cc2)c2ccccc2n1` is 25% [at 10 µM] (inactive).
With `CCc1nc(OCC(=O)Nc2ccc(OC)cc2)c2ccccc2n1`, the max activity is -14.2% (inactive).
To `CC(=O)N1CCN(C(C)C)C(c2nnc3ccc(C(=O)N4CCCC4)cn23)C1` (stereo not given) belongs 43.3% (inactive); to `COCC(=O)N1CC(=O)N2[C@H](CO)[C@@H](c3ccc(-c4ccccc4F)cc3)[C@H]2C1`, 43.4% (inactive); to `COc1ccc(-c2ccc([C@@H]3[C@@H](CO)N4C(=O)CN(Cc5ccccc5)C[C@@H]34)cc2)cc1`, 9.38% [at 5 µM] (inactive).
As for `COc1ccc(-c2ccc([C@@H]3[C@@H](CO)N4C(=O)CN(Cc5ccccc5)C[C@H]34)cc2)cc1`, the max activity is 18% [at 10 µM] (inactive).
To `COCC(=O)N1CC(=O)N2[C@H](CO)[C@@H](c3ccc(-c4ccncc4)cc3)[C@H]2C1` belongs 45.2% (inactive).
